Measured values: PubChem BioAssay (NCATS)
Results filed as inconclusive are left out. The source made the active and inactive calls. Unless noted, calls follow the shape of the dose curve; as a rule, active = well fitted curve in the direction sought with a large enough effect; inconclusive = small, poorly fitted or top-dose-only effect, or another doubt; inactive = no such curve, though single readings can be large; an effect the other way counts as inactive or inconclusive.

Columns and labels:
[1] = target: Glucocorticoid receptor (Homo sapiens) (UniProt P04150); test: GR-GFP Redistribution (AID 450;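 active = compounds whose dose series gives a full or clear partial fitted curve of increased nuclear translocation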; also: potency is read from the fitted curve at half-maximal effect); details: U2OS GR-GFP nuclear translocation, laser cytometry, 2 h
Chain of Glucocorticoid receptor (Homo sapiens) (P04150 whole entry, looked up): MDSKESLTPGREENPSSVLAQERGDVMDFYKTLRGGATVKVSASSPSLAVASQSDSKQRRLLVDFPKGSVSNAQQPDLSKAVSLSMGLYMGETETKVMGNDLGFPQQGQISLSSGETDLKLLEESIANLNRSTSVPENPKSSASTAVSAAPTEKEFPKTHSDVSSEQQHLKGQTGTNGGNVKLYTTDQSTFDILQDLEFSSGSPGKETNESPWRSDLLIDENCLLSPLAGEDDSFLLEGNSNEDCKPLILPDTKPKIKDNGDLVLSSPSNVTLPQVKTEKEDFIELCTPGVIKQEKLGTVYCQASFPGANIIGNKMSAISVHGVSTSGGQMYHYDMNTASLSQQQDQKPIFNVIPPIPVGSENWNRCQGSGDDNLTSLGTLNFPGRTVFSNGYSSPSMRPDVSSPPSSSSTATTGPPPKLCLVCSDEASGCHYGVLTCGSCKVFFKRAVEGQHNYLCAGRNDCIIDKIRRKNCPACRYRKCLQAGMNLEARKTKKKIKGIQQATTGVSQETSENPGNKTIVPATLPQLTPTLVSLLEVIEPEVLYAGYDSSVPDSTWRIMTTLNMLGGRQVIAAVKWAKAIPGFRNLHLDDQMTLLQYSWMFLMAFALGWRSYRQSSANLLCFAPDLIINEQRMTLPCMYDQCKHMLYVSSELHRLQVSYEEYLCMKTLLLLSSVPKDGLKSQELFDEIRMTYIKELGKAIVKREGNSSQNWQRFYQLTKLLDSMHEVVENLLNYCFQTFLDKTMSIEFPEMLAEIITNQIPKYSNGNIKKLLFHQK

[2] = target: Mitogen-activated protein kinase 10 (Mus musculus) (UniProt Q61831); test: JNK3 AlphaScreen Assay (AID 530; active = well fitted curve in either direction with a large enough effect, not every such curve was filed as active;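 also: kinase came from lysate of stimulated human HepG2 cells; signal reports phosphorylation of biotinylated GST-cJun 1-79 at Ser73 with 10 µM ATP; % is scaled to controls: 0 for no effect and ±100 for the full control effect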); details: JNK3 lysate, c-Jun phosphorylation; series mostly up to 57.1 µM
How it was run: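 Compound titrations were preincubated 15 minutes at room temperature with substrate, antibody and pre-activated JNK3-containing HepG2 lysate. Reactions were started with 10 uM ATP and stopped with EDTA-containing bead buffer for AlphaScreen detection.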

[3] = target: 3',5'-cyclic-AMP phosphodiesterase 4B (Homo sapiens) (UniProt Q07343); test: qHTS Assay for Inhibitors of PDE-IV (AID 607; active = well fitted activation curve with a large enough effect in the main read-out, with a control signal flat, not every such curve was filed as active; also: % of control where 0% means no effect); details: HEK293 ACTOne CNG channel cells, membrane potential fluorescence; series mostly up to 22.9 µM
Chain of 3',5'-cyclic-AMP phosphodiesterase 4B (Homo sapiens) (Q07343 whole entry, looked up): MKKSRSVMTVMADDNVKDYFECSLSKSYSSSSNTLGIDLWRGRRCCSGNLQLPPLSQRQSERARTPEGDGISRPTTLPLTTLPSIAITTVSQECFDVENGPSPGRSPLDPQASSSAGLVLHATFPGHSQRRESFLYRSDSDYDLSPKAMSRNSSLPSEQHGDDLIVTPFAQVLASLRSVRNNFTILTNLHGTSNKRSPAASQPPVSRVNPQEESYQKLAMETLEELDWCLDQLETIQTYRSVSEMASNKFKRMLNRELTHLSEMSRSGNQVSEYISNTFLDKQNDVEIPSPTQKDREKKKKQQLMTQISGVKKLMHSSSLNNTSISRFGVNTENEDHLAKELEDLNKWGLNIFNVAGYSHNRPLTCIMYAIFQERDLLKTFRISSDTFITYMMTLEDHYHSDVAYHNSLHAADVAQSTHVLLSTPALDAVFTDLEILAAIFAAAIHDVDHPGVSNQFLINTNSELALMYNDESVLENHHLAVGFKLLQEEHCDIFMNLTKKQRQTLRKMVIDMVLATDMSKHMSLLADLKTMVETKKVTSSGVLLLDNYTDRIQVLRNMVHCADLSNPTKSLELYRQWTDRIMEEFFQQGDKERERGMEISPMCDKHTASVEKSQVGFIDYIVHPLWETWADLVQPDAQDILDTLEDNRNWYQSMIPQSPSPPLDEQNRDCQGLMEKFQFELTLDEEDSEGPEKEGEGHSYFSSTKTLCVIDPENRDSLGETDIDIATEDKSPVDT
How it was run: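 Live HEK293 cells with a modified cyclic nucleotide-gated (CNG) channel report intracellular cAMP via membrane-potential dye fluorescence (ex 535/em 590 nm). Endogenous PDE-IV was targeted. Compounds were tested at up to 22.9 uM final; RO 20-1724 100 uM served as control.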

[4] = target: Cytochrome P450 3A4 (Homo sapiens) (UniProt P08684); test: qHTS Assay for Activators of Cytochrome P450 3A4 (AID 885); details: recombinant CYP3A4, Luciferin-PPXE luminescence, 60 min; series mostly up to 57.1 µM; also: nearly all actives have a fitted effect of over 65% in size
Chain of Cytochrome P450 3A4 (Homo sapiens) (P08684 whole entry, looked up): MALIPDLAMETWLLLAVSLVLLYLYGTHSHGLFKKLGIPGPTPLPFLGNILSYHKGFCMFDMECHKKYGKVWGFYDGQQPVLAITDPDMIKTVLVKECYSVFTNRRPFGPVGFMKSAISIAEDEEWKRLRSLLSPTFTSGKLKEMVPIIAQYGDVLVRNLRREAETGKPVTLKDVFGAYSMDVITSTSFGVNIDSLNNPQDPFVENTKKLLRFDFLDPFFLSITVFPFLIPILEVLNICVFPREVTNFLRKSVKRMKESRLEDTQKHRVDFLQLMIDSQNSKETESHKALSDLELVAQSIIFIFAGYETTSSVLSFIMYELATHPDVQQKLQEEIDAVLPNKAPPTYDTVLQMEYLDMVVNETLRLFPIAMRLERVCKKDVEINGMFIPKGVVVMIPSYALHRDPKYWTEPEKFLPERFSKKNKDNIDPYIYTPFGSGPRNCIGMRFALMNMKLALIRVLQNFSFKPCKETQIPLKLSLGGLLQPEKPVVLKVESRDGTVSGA
How it was run: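 Quantitative HTS format: compounds preincubated with 20nM human CYP3A4 and Luciferin-PPXE substrate at KM, reaction started by NADPH regeneration, stopped after 60 min, luciferase luminescence read 20 min later.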

[5] = qHTS Assay for Lipid Storage Modulators (AID 1519; calls by dose curve; as to activity change, negative = inhibition: % is scaled to controls: 0 for no effect and ±100 for the full control effect); details: Drosophila S3 cells, BODIPY lipid droplet/cell ratio, laser cytometry, cells loaded with oleic acid
How it was run: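 Cells seeded at 5,000 per well were treated with compounds over a concentration series and loaded with oleic acid (400 uM, as added). Lipid droplet fluorescence (488 nm excitation, 500-530 nm channel) was read by laser-scanning cytometry and normalized to 20 uM Triacsin C.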

[6] = target: Ubiquitin carboxyl-terminal hydrolase 1 (Homo sapiens) (UniProt O94782); test: Inhibitors of USP1/UAF1: Pilot qHTS (AID 504865); details: purified USP1/UAF1, Ub-rhodamine cleavage fluorescence; series mostly up to 114 µM;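 also: rhodamine fluorescence freed from ubiquitin-rhodamine substrate followed over time; top concentration of the series differs between compounds; % is scaled to controls: 0 for no effect and ±100 for the full control effect; nearly all actives have a fitted effect of over 35% in size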
Chain of Ubiquitin carboxyl-terminal hydrolase 1 (Homo sapiens) (O94782 whole entry, looked up): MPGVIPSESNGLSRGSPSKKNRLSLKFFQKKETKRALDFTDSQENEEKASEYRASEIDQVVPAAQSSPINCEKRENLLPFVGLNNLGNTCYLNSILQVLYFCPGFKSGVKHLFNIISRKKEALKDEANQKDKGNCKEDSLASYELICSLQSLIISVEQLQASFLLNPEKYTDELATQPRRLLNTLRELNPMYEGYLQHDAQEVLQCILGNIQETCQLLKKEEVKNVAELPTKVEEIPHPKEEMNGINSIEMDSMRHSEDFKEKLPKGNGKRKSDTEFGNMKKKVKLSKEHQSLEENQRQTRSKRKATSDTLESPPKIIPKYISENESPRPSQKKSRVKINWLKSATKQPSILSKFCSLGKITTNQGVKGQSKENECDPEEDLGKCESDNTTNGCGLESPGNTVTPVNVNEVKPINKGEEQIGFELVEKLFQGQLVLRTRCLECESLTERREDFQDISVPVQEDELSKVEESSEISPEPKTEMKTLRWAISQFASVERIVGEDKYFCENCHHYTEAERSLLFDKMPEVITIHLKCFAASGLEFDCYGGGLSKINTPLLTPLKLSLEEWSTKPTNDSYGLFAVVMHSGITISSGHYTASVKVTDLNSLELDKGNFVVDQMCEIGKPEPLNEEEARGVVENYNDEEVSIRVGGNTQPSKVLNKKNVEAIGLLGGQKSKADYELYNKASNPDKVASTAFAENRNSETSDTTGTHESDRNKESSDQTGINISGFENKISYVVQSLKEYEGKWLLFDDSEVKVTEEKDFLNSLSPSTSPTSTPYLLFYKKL
How it was run: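 Enzyme-free wells gave the negative control, while test wells held 1nM USP1/UAF1 preincubated with compound for 15 min at room temperature. Ub-Rho at 150nM final started the reaction, and fluorescence at 480/540 nm was recorded kinetically.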

[7] = target: DNA dC->dU-editing enzyme APOBEC-3G (Homo sapiens) (UniProt Q9HC16); test: qHTS for inhibitors of Vif-A3G interactions: Validation (AID 588379); details: Vif-A3G protein interaction assay; series mostly up to 46.1 µM; also: 0% is about no effect
Chain of DNA dC->dU-editing enzyme APOBEC-3G (Homo sapiens) (Q9HC16 whole entry, looked up): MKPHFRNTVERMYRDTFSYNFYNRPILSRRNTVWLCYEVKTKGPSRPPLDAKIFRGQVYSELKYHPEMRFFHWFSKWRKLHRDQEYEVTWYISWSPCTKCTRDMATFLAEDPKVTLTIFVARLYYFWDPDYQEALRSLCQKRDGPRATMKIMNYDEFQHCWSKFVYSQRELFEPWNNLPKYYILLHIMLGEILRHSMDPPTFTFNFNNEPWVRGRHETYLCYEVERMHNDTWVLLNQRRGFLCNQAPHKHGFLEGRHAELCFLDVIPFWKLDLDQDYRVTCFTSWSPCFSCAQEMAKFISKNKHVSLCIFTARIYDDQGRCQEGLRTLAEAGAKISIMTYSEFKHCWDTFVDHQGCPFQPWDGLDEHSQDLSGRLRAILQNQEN
How it was run: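 HeLa cells stably expressing Vif and A3G-eYFP, 700 cells/well, incubated overnight at 37 deg C, then exposed to compound overnight at 37 deg C. Inhibition of Vif-mediated degradation read as increased yellow fluorescence (Ex 488/Em 500-530) by laser-scanning cytometry.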

[8] = test system: Zika virus NS2B-NS3 protease; test: Primary screen GU AMC qHTS for Zika virus inhibitors (AID 1347154); details: Zika NS2B-NS3 unlinked protease, AMC fluorogenic substrate; series mostly up to 54.1 µM;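 also: 0% = no-inhibitor control and -100% = no-enzyme control; nearly all actives have a fitted effect of over 70% in size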
How it was run: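 Fluorogenic AMC-substrate cleavage by noncovalent NS2B-NS3 protease complex (25 nM, pH 8.0 Tris buffer with Tween 20) followed for 15 minutes at room temperature (~20% conversion). Percent inhibition from ex340/em450 signal change, fitted by 4-parameter Hill equation.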

[9] = Primary qHTS for small molecule stabilizers of the endoplasmic reticulum resident proteome: Secreted ER Calcium Modulated Protein (SERCaMP) assay (AID 1508630); details: SH-SY5Y GLuc-SERCaMP (Gaussia luciferase released on ER calcium loss) secretion, thapsigargin, luminescence; series mostly up to 38.4 µM; also: % is scaled to controls: 0 for no effect and ±100 for the full control effect
How it was run: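 GLuc-SERCaMP-expressing SH-SY5Y cells, pretreated 16 h with compound, are challenged with thapsigargin to empty ER calcium stores; after 4 h, coelenterazine is added directly to the medium and luminescence is imaged.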

C=CCN1C[C@H](C)N([C@@H](c2ccccc2)c2ccc(C(=O)N(CC)CC)cc2)C[C@H]1C
20%: max response ([5]; measured here: lipid channel max response)
inactive: Potency [1] > 46 µM | outcome [2] | Potency [3] | Potency [4] | activity change, negative = inhibition ([5]; at 57.5 µM (top of the series)) 7.78% | Potency [6] | Potency [7] | Potency [8] | Potency [9]
14.7%: max response ([5]; measured here: cell count channel max response)
